Our source for the activity values is PubChem BioAssay AID1259318 (Sanford-Burnham Center for Chemical Genomics, 2017).

Molecules are shown by their SMILES. Among all 370,000 compounds or so, about 3,000 (0.81%) were called active. The full list was thinned out, with actives kept by preference. Values without a mark were called inactive.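 Rule for the calls: active = activity above about 14% (limit read from the data; passing the limit was not always enough); inactive = the rest.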

The target of the assay is Nuclear receptor subfamily 1 group D member 1 (Homo sapiens) (UniProt P20393). The assay is described as follows: Rev-erbα–DNA interaction modulation – biochemical, FITC-DNA, fluorescence polarization, uHTS, primary screen (AID 1259318).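 Note: 0% = DMSO wells with 35 nM protein and 100% = DMSO wells with 750 nM protein.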 The following applies: Rev-erbα–FITC-DNA binding, 90 min, at 10 µM, hits give high values. For orientation: Fluorescence polarisation rises when a labelled molecule tumbles more slowly, as on binding a larger partner.
Nuclear receptor subfamily 1 group D member 1 (Homo sapiens), sequence (P20393 whole entry, looked up): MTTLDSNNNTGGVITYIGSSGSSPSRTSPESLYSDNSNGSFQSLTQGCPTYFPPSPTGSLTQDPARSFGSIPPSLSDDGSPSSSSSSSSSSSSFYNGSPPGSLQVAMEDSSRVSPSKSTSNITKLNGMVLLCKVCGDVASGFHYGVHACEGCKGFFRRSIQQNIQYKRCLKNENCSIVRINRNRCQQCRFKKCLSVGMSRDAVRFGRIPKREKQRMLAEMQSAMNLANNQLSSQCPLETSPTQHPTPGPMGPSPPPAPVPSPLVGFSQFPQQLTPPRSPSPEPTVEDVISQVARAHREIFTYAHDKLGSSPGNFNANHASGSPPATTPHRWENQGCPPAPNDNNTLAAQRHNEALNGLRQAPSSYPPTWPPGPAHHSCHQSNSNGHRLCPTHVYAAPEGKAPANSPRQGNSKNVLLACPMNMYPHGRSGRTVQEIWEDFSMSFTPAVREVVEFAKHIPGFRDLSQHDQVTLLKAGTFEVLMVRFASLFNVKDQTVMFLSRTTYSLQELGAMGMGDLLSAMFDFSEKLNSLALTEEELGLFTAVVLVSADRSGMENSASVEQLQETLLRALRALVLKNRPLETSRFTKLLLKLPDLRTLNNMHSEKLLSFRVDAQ
`CCn1c(=O)c2ccccc2n(CC(=O)N2CCCc3ccccc32)c1=O`: the activity was -3.6%.

As to `Cn1c(=O)n(C)c2cc(/C=N/NC(=O)c3cccc(Br)c3)ccc21`, the activity is 49.2% (active). The figure for `COc1cc(NC(=O)c2ccccc2NS(=O)(=O)c2ccc(Cl)s2)cc(OC)c1` is 0.46%; for `C=CCC1(CC=C)CCCN1C(=O)c1cc(COc2ccc(-n3cncn3)cc2)on1` it is 3.62%; for `O=C(Nc1cccc(-n2cnnn2)c1)c1cccnc1` it is 1.66%. The figure for `COc1ccc(-n2nc3c(c2NC(=O)c2ccc(N4C(=O)CCC4=O)cc2)CSC3)cc1` is 1.69%; for `Clc1ccc(-n2c(COc3ccccc3)nnc2SCc2nc3ccccc3[nH]2)cc1` it is -0.37%; for `CN(C)c1ccc(/C=C2\NC(=S)N(Cc3ccccc3)C2=O)cc1` it is 40.1% (active). On to `CCn1c(SCC(=O)Nc2cccc(F)c2)nnc1-c1cc2cc(Br)ccc2o1`, for which the activity was 56.3% (active). Consider `FC(F)(F)c1cccc(NC(=S)OC2CCC23CCC(c2ccccc2)CC3)c1` (stereo not given), for which the activity was 5.79%. With `CCCNC(=O)CCc1c(C)nc2c(c(C)nn2-c2ccccc2)c1C`, the activity is -3.83%. As to `Cc1cc(C(C)(C)C)n2nc(C)c(-c3ccccc3)c2n1`, the activity is 31.7% (active).

On to `Cc1ccc(NS(=O)(=O)c2cc3c(cc2Br)NC(=O)CO3)cc1C`, for which the activity is 23.4% (active). The figure for `COc1ccc(CNC(=O)C2CCN(C(=O)c3ccco3)CC2)cc1` is -1.19%; for `CCOc1cccc(C(=O)Nc2cnn(Cc3ccccc3)c2)c1` it is -1.52%. `COC(=O)c1cccc(Cn2ccc3ccc(-c4ccc5ccn(C(=O)c6ccccc6C)c5c4)cc32)c1`: the activity was 40% (active). In the case of `CN(C)S(=O)(=O)c1ccc(NC(=O)COC(=O)c2n[nH]c3ccccc23)cc1`, the activity was 1.34%. On to `CCOC(=O)c1[nH]c2ccc(C)cc2c1N=C(C)N(C)C`, for which the activity was 0.97%.

In the case of `Cc1sc2nc(-c3ccccc3F)oc(=O)c2c1C`, the activity is 1.33%. The figure for `Cc1ccc(-n2c(C)cc(/C=C(\C#N)C(=O)NCC3CCCO3)c2C)cc1` (stereo not given) is -8.1%; for `COc1ccc(CN2C/C(=C/c3ccccc3)N3C(=O)C[C@@H](c4ccccc4)N=C23)c(OC)c1` it is -2.77%. For `C/C(Cn1nnc2ccccc21)=N\OC(=O)c1cc(F)c(F)cc1Cl`, the activity was 2.02%. The figure for `O=S(=O)(c1ccccc1)c1nc(-c2ccccc2F)oc1NCc1cccnc1` is -3.4%. The figure for `CC(Sc1nnnn1C)C(=O)NC(=O)NC1CCCCC1` (stereo not given) is 6.95%; for `CCCCNc1c(-c2cccc(Sc3ccc(OC)cc3)c2)nc2ccccn12` it is -0.18%. Turning to `COc1cccc(NS(=O)(=O)c2ccc3[nH]cc(C(=O)NCCCOC(C)C)c(=O)c3c2)c1`, the activity was 5.55%. On to `CCN(CC)C(=O)CS(=O)CC(=O)Nc1cc(OCCOC)c(Cl)cc1Cl` (stereo not given), for which the activity is -6.56%. The figure for `COc1ccc(CCNc2nc3ccc(C)cc3n3cnnc23)cc1OC` is 41.9% (active). The figure for `Cc1cc(NC(=O)COc2ccccc2C#N)no1` is 5.64%; for `CCN(CC)CCCNC(=O)c1ccc2c(=O)n(Cc3ccc4c(c3)OCO4)c(=S)[nH]c2c1` it is -2.35%. The figure for `COc1ccc(S(=O)(=O)N2CCN(c3ncnc4c(-c5ccccc5)nsc34)CC2)cc1` is 27.5% (active); for `CSc1ccc(Cl)c(C(=O)OCC(=O)N2CC(C)OC(C)C2)c1` (stereo not given) it is -1.82%; for `COc1ccccc1NC(=O)C(CC(=O)O)Cc1cc(C)cc(C)c1` (stereo not given) it is -2.91%. As to `Cc1ccc(S(=O)(=O)N2[C@@H](Cc3ccccc3)CO[C@H]2CC(=O)OCc2ccccc2)cc1`, the activity is -1.88%. The figure for `C#CCNc1nc(C(C)C)nc2c1nnn2Cc1ccccc1F` is 2.17%; for `CC(=O)Nc1ccc(S(=O)(=O)N2CCN(S(=O)(=O)c3cccs3)CC2)cc1` it is -1.45%; for `CCOC(=O)c1ccc(NC(=O)c2c(NCc3ccccc3)[nH]c(=O)[nH]c2=O)cc1` it is 19.9% (active). Turning to `COC(=O)C[C@H]1C[C@@H]2c3cc(N(C)C)ccc3O[C@@H]2[C@H](CO)O1`, the activity is 7.34%. For the molecule `CS(=O)(=O)N(Cc1ccccc1)c1ccc(C(=O)NN=C2CCCCCC2)cc1`, the activity was 1.02%. The figure for `COc1nc(-c2ccc(Cl)cc2)ccc1-c1noc(-c2cccs2)n1` is 56.6% (active); for `O=C(OCc1ccccc1)c1ccc(O)cc1` it is -3.01%. Regarding `COc1ccc(S(=O)(=O)N2CCOCC2)cc1C(=O)NC1CCCCC1`, the activity is -1.23%. The figure for `COc1ccc(NC(=O)c2sc(=O)n(Cc3ccc(S(=O)(=O)N(C)C)cc3)c2C)cc1` is 4.54%. Consider `O=C(Nc1cccnc1)c1noc2c1CCCCC2`, for which the activity was 0.99%. The figure for `O=C1CC(c2cccc(F)c2)C2=C(CCCC2=O)N1` (stereo not given) is 1.68%; for `Cc1nn(CCOc2ccc(Br)cc2)c(C)c1[N+](=O)[O-]` it is 3.89%; for `CCC(C(=O)NC1CCCCC1)N(C(=O)c1snc(C(N)=O)c1N)c1ccc(OC)cc1OC` (stereo not given) it is 2.92%.

Turning to `CCCCNC(=O)CSc1nc2n[nH]c(C)c2c(=N)n1-c1cccc(Cl)c1C`, the activity was 23.1% (active). The figure for `COC(=O)c1ccc(CN2CCCC(C(=O)Nc3cccc(-n4cnnn4)c3)C2)cc1` (stereo not given) is 1.49%; for `Cc1cc(Nc2cccc(C)c2C)n2ncnc2n1` it is 0.88%; for `CCOC(=O)c1c(C)[nH]c(C(=O)NCCN2CCOCC2)c1C` it is 1.96%. For `Cc1ccc(N=C2NC(=O)c3cccc([N+](=O)[O-])c32)cc1`, the activity is -0.93%.

For the molecule `CCC[C@H]1C(=O)CC[C@@]23CCCN2C(=O)CCC[C@@H]13`, the activity was -1.54%.

`COc1ccc(N(C(=O)c2snc(C(N)=O)c2N)C(C(=O)NC2CCCC2)c2ccco2)cc1OC` (stereo not given): the activity was 4.63%. As for `O=S1(=O)c2ccc(N3CCN(Cc4ccccc4F)CC3)cc2Oc2ccccc2CN1Cc1cn(Cc2ccc(Cl)cc2)nn1`, the activity is -0.02%. The figure for `CC(=O)Nc1sc2c(c1C(c1cccc(F)c1)N1CCN(CCO)CC1)CCCC2` (stereo not given) is -4.11%; for `COC(=O)c1ccc(OCC(O)CN(CCO)CC(O)Cn2ccc3ccccc32)cc1` (stereo not given) it is 4.36%; for `COc1ccc(/C=C2\SC(=S)N(CCCC(=O)NC3CCCC3)C2=O)cc1OC` it is 40.1% (active).

Regarding `CC(C)N(C(=O)CSc1nc(COc2ccccc2)nc2ccccc12)C(C)C`, the activity is 4.08%. For the molecule `COc1ccc(S(=O)(=O)N(C)CC(=O)NCCCN2CCOCC2)cc1Cl`, the activity was 3.3%. For the molecule `Cc1c(-c2ccccc2)nc(N)c(C#N)c1-c1cccs1`, the activity was 29.3% (active). The figure for `CCSC1=NCCN1S(=O)(=O)c1ccc(F)cc1` is 8.78%; for `Cc1c(Br)cc(C(=O)N2CCCCCC2)c(C)c1C` it is -0.12%.

Consider `O=C(COc1ccccc1O)NC1CCCC1`, for which the activity is 2.25%.

In the case of `CC(=O)c1c(C)[nH]c(C(=O)OCC(=O)NCCC(C)C)c1C`, the activity was 4.11%.

For `S=C1Nc2cc(Cl)ccc2Sc2ccccc21`, the activity was -3.11%.

In the case of `CCN1C(=O)/C(=C\N2CCN(c3cccc(Cl)c3)CC2)SC1=S`, the activity is 877% (active). The figure for `Clc1ccc(Cl)c(Oc2ccc(Oc3nc(Cl)ccc3Cl)cc2)n1` is -2%; for `CC(NCc1ccco1)C(=O)N1CCCCC1` (stereo not given) it is -4.97%; for `O=C(NC1CC1)C(Cc1ccccc1)NS(=O)(=O)c1ccccc1F` (stereo not given) it is 3.33%. `CCCS(=O)(=O)NC(=O)C1(C)CCCN(C(=O)c2cccs2)C1` (stereo not given): the activity is -2.98%. In the case of `CC1(C)NC(=O)N(CC(=O)Nc2cc(C(F)(F)F)cc(C(F)(F)F)c2)C1=O`, the activity was 3.72%. The figure for `COC(=O)[C@@]12C[C@@H](CC(=O)NCCCCc3ccccc3)C(=O)N(CCc3ccc(OC)c(OC)c3)C1=CCC(C)(C)C2` is 0.11%; for `COC(=O)[C@]1(C)N[C@H](c2ccc(-c3ccc(Cl)c(Cl)c3)cc2)[C@@H]2C(=O)N(C)C(=O)[C@@H]21` it is 2.33%. The figure for `Cn1c(=NC(=O)c2ccc3c(c2)OCCO3)sc2cc(S(C)(=O)=O)ccc21` is 22.9% (active). With `O=C(COC(=O)c1cccc(Cl)c1)NC1CCCCCCC1`, the activity was -7.98%. On to `COc1ccccc1CCNC(=O)C1CCN(c2nc(C)cc(C)n2)CC1`, for which the activity is 2.47%. The figure for `Cc1nc(SCC(=O)Nc2cc(C)on2)c2c3c(sc2n1)CCCC3` is 27% (active); for `CCCCCCSc1ccc(-c2nc3ccc(Cl)cn3c2NCc2ccccc2)cc1` it is 24% (active). The figure for `CCCC(=O)Nc1ncnc2c1ncn2C1O[C@@H]2COP(=O)(O)O[C@H]2[C@H]1OC(=O)CCC` (stereo not given in full) is -3.72%; for `COc1ccc(CCNC(=O)CSc2nnc(-c3cccc(F)c3)o2)cc1OC` it is 6.95%; for `CCOc1ccc(C2NC(=S)NC3=C2CCc2ccccc23)cc1` (stereo not given) it is 7.82%.

On to `O=C(COC(=O)c1cccc(Br)c1)Nc1cccc2c1C(=O)c1ccccc1C2=O`, for which the activity is 114% (active). With `CN(C(=O)CSc1nnc(-c2n[nH]c3ccccc23)o1)c1ccccc1`, the activity was -0.39%. Turning to `Cc1ccc(NC(=S)NNC(=O)CSc2nnc(SCc3ccccc3Cl)s2)cc1`, the activity was 3.4%.

As for `CCOC(=O)c1nnn(-c2nonc2OC)c1-c1ccccc1`, the activity is -1.38%. As for `C=CCNC(=S)/N=c1/ccccn1Cc1ccccc1`, the activity is 3.96%.

For the molecule `CSCC[C@H](NC(=O)N1CCn2c1nc1ccccc12)C(=O)NC1CCCCC1`, the activity is 0.83%. Regarding `CC(O)COc1ccccc1` (stereo not given), the activity is -2.15%.

With `CS(=O)(=O)c1ccc(-c2nnn(CC(=O)Nc3ccc4c(c3)OCCO4)n2)cc1`, the activity is 6.46%.
